53 compounds from PubChem BioAssay AID588405 (Sanford-Burnham Center for Chemical Genomics, 2011) can be followed below.

Hit rate of the full screen: of about 360,000 compounds, about 6,200 (1.7%) were called active. What follows is part of a selection rich in actives, with near analogues and random picks from the rest. Values without a mark were called inactive.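 The calls were made as follows: active = inhibition of at least 50% at 20 µM; inactive = the rest.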

Usually inhibition stands for the drop in the measured response relative to a control, in per cent.

The nature of this experiment: Peg3 promoter-driven luciferase inhibitors, primary screen, cell-based, HeLa, luciferase luminescence (AID 588405). Particulars: HeLa PEG-Prom luciferase reporter, overnight, at 20 µM, stronger effect = higher value.
As for `CC1(C(=O)NS(=O)(=O)c2cccs2)CCN1C(=O)Cc1ccc(-c2ccccc2)cc1` (stereo not drawn), the inhibition is 1.06%. With `O=C(Nc1cccc(O)c1)c1ccc(C(=O)c2ccccc2)o1`, the inhibition was -268%. The same measure for `C=CC[n+]1c(-c2ccc(C)cc2)csc1NNC(=O)Nc1ccccc1`: -6.81%; for `CNC(=O)C1CC(=O)N(Cc2ccc3c(c2)OCO3)C(=Nc2ccc(F)cc2)S1` (stereo not drawn): -64.3%; for `COc1cccc(/C=N/Nc2cc(C)nc(-c3ccccc3O)n2)c1O`: 79.9% (active). As for `CC(=O)Nc1cccc(-c2cc(NC=O)c3ncc(-c4ccc(F)c(Cl)c4)n3c2)c1`, the inhibition is 40.1%.

Consider `O=[N+]([O-])c1ccc(C=Nc2ccc(Cl)cc2Cl)s1`, for which the inhibition was 47.5%. As for `COc1ccc(/C(C)=N/NC(=O)CCC(=O)Nc2ccc(Cl)cc2Cl)c(OC)c1`, the inhibition was -11.2%.

Consider `COc1cc(NS(=O)(=O)c2ccc3ccccc3c2)c2ncccc2c1`, for which the inhibition is 54.5% (active). For the compound `CCCCNC(=O)c1nc(C2CCN(S(=O)(=O)c3ccc(F)c(F)c3)CC2)oc1-c1cccc(C(F)(F)F)c1`, the inhibition is 13.3%. For the compound `CC(C)Oc1cc(F)ccc1-c1cc(C(=O)Nc2cccc(Cl)c2)[nH]n1`, the inhibition was -14.2%. Consider `CCOc1ccc(C(CCc2ccccc2)NC(=O)c2ccc(OC)c(OC)c2)cc1OCC` (stereo not drawn), for which the inhibition is 11.6%.

As for `Cc1nc2ccccc2nc1CC(O)(c1ccccc1)c1ccccc1`, the inhibition was -1.32%. Consider `CC(=O)Nc1ccc(NC(=O)COC(=O)c2ccccc2C(=O)c2ccccc2)cc1`, for which the inhibition was -1.14%. As to `O=C(CCn1c(=S)[nH]c2cc3c(cc2c1=O)OCO3)NCc1ccc(Cl)cc1`, the inhibition was 9.93%. As for `CN1CCN(c2ccc(NC(=O)c3ccc4c(c3)[nH]c(=O)n4Cc3ccc(F)cc3)cc2)CC1`, the inhibition is 24.3%.

Regarding `Cc1ccccc1OCCC(=O)OCC(=O)NC(C)c1ccccc1` (stereo not drawn), the inhibition was -0.76%.

With `CN(CC(=O)Nc1ccc(Cl)c(C(F)(F)F)c1)C(=O)CCC(=O)c1ccccc1`, the inhibition is 12.6%. The same measure for `OC(c1cc(Cl)cc(Cl)c1)c1ncc(-c2ccccc2C(F)(F)F)[nH]1` (stereo not drawn): 35.8%; for `CCCCn1nnnc1C(c1cccc(OC)c1OC)N1CCN(C/C=C/c2ccccc2)CC1` (stereo not drawn): -3.54%; for `Cc1cccc(NC(=O)c2nc(S(=O)(=O)Cc3ccccc3)ncc2Cl)c1`: 111% (active). Take `Cc1cc2c(cc1C)N1C(=O)c3cc4ccccc4cc3NC(=O)C1C(=O)N2` (stereo not drawn): the inhibition is 9.54%.

`COC(=O)Cn1nc(-c2ccccc2)c2cc(Cl)ccc21`: the inhibition is 13.3%. Take `O=C(Nc1cccc2ccccc12)NC1CC1`: the inhibition is 6.64%. `CCNC(=O)C1CCCN(C(=O)c2cc(F)ccc2C)CC1` (stereo not drawn): the inhibition was 2.54%.

In the case of `COc1ccc(NC(=O)C2Cc3c(-c4ccc5c(c4)OCO5)ccnc3O2)cn1` (stereo not drawn), the inhibition was 21.4%.

Regarding `C=CC[C@@H](CC(=O)N[C@H](CO)Cc1ccccc1)C(=O)N[C@H](C)COC(=O)[C@@H](CC=C)Cc1ccc(F)cc1`, the inhibition is 12.6%. As to `CN(C)CCNC(=O)/C(=C/c1cccc([N+](=O)[O-])c1)NC(=O)c1ccccc1`, the inhibition is 7.34%. For `CCCS(=O)(=O)NC(=O)C1(C)CCCN(C(=O)c2cccs2)C1` (stereo not drawn), the inhibition is 12.1%. For `COc1ccc(-c2coc3c(C(=O)NC(C)C)cccc23)c(C)c1` the value was 10.8%; for `CCCCCCCCCCOC(=O)Cn1c(COc2ccc(C)cc2)[n+](C)c2ccccc21`, 116% (active); for `Cc1ccccc1S(=O)(=O)NC(=O)C1(C)CCN1C(=O)Cc1ccc(Cl)cc1Cl` (stereo not drawn), 3.83%. Regarding `CCCCC(=O)NC(c1ccc(OC)c(OC)c1)c1ccc2cccnc2c1O` (stereo not drawn), the inhibition is 60.4% (active). Consider `Cc1ccc2cc(/C=N/Nc3ccc(C(=O)O)cc3)c(Cl)nc2c1`, for which the inhibition was -255%. On to `Cc1ccc2nc(-c3ccc(Br)cc3)cn2c1`, for which the inhibition was 55.6% (active).

In the case of `Cc1ccc([C@@H]2CC(=O)[C@@H]3CN(S(=O)(=O)c4ccc(C)cc4)[C@H](c4ccccc4F)C[C@@H]3N2S(=O)(=O)c2ccc(Cl)cc2)cc1`, the inhibition is 13.7%.

Consider `CCc1ccc(/C=N/NC(=O)c2ccc(OC3CCCC3)cc2)s1`, for which the inhibition was 14.5%. As for `COc1ccc(CN(C(=O)CSc2nnc(-c3ccc(OC)c(OC)c3)o2)c2ccc(F)cc2)cc1`, the inhibition was 30.6%. As for `COc1ccc(CNC(=O)c2ccc(-c3cccnc3)c3ccoc23)cc1OC`, the inhibition was 10.8%. With `Cc1cccc(-n2ncc3c(=O)[nH]c(SCC(=O)Nc4cc(C)on4)nc32)c1`, the inhibition is 15.5%. As to `Cc1noc(C)c1C(=O)NCC1COc2ccccc2O1` (stereo not drawn), the inhibition is 15.8%.

Regarding `NC(=O)c1ccc(NC(=O)COC(=O)C(Cc2ccccc2)NC(=O)c2ccccc2)cc1` (stereo not drawn), the inhibition is -2.3%.

Consider `CCc1ccc(CNC(=O)C2CCN(c3nnc(C)c4c(C)n(-c5ccc(C)cc5)nc34)CC2)cc1`, for which the inhibition is 99.3% (active). The same measure for `Nc1ncnc2c1ncn2[C@@H]1O[C@H](CNC(=O)[C@H](N)Cc2cccnc2)[C@@H](O)[C@H]1O`: -0.67%; for `Cc1noc(C)c1C(=O)N1CCC1(C)C(=O)NS(=O)(=O)c1ccc(C#N)cc1` (stereo not drawn): -15.2%.

For `COCCNC(=O)c1ccc(Cn2c(SCC(=O)NCC3CCCO3)nc3ccc(Br)cc3c2=O)cc1` (stereo not drawn), the inhibition is -11.8%. Take `CC1CC(C)(C)n2c(O)c(N=NC(N)=S)c3cccc1c32` (stereo not drawn): the inhibition was 29.2%.

Turning to `CNC(=O)c1ccsc1NC(=O)c1ccc(S(=O)(=O)N2CCc3ccccc32)cc1`, the inhibition was 50.7% (active). The same measure for `O=C(O)Cc1ccc(NCc2ccccc2Cl)cc1`: -84.7%; for `O=C(Nc1cccc(S(=O)(=O)N2CCOCC2)c1)C12CC3CC(CC(C3)C1)C2`: 13.8%; for `O=C(CC1Oc2ccccc2NC1=O)NCCCN1CCN(Cc2ccccc2)CC1` (stereo not drawn): 1.93%. Regarding `Nc1cc(=O)c2[nH]cnc2[nH]1`, the inhibition is -0.63%.

In the case of `COc1cccc(NC(=O)CN(C)C(C)C(=O)Nc2ccc(C#N)cc2)c1` (stereo not drawn), the inhibition was 20%.
